Reference: PubChem BioAssay (Tox21)
“And” between values parts separate entries of the source, which are not always exact repeats. Equal entries are not always repeated. Inconclusive results are not listed. Entries that show only a call come without a potency. More than one record can exist for a structure, and the calls need not agree. The source made the active and inactive calls. Unless noted, the call rests on the fitted dose curve.

Assays:
[1] = biological target: Gonadotropin-releasing hormone receptor (Homo sapiens) (UniProt P30968); experiment: Human gonadotropin-releasing hormone receptor (GnRHR) small molecule agonists, calcium flux assay in GnRHR-HEK293 cells (AID 1920063); further: nearly all actives have a fitted effect of over 35% in size; further: potency means the concentration at half of the fitted maximal effect
In short: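 Fluorescence kinetics (480 nm excitation, 540 nm emission; 3 min, 1 s steps) report calcium mobilisation in human GnRHR-HEK293 cells in agonist mode. Dye incubation: 1 h, 37 C.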

[2] = biological target: KiSS-1 receptor (Homo sapiens) (UniProt Q969F8); experiment: Human kisspeptin (KISS1R) small molecule agonists, calcium flux assay in KISS1R-HEK293 cells (AID 1920064; active means well fitted activation curve with a large enough effect in the repeat runs; further: potency means the concentration at half of the fitted maximal effect)
In short: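 Measures KISS1R agonism through calcium-sensitive dye fluorescence in stably transfected HEK293 cells, read for 3 min after pin-tool compound delivery; 15-point titrations in triplicate.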

[3] = G protein-coupled receptor (GPCR) small molecule agonists, calcium flux assay: HEK293 wild type cell line counter screen (AID 1920065); further: potency means the concentration at half of the fitted maximal effect
In short: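 Readout: fluorescence at 480 nm excitation/540 nm emission, sampled at 1 s intervals for 3 min. Cells had been cultured 18 h, then dye-loaded 1 h at 37 C before compound or ATP addition.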

[4] = p53 small molecule agonists, cell-based qHTS assay with human liver microsomes (AID 1963577)
In short: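 p53RE-bla reporter cells were pre-incubated 5 h at 37 C, then treated with compounds plus human liver microsomes (0.5 mg/mL final) and NADPH (0.5 mg/mL final) for 16 h at 37 C. Beta-lactamase activity was read by LiveBLAzer fluorescence after 2 h at room temperature.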

[5] = p53 small molecule agonists, cell-based qHTS assay with rat liver microsomes (AID 1963578)
In short: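 p53RE-bla cells were exposed to compounds together with rat liver microsomes (0.5 mg/mL final) and NADPH (0.5 mg/mL final) for 16 h at 37 C, then read by LiveBLAzer beta-lactamase fluorescence after 2 h at room temperature.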

[6] = p53 small molecule agonists, cell-based qHTS assay with human liver microsomes: qHTS cell viability counter screen (AID 1963579); further: nearly all actives have a fitted effect of over 45% in size; further: potency means the concentration at half of the fitted maximal effect
In short: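 p53RE-bla cells (4,000/well) were pre-incubated 5 h at 37 C, then given compounds in DMSO plus human liver microsomes (0.5 mg/mL final) and NADPH (0.5 mg/mL final) for 16 h at 37 C. Viability was read by CellTiter-Glo luminescence.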

[7] = p53 small molecule agonists, cell-based qHTS assay with rat liver microsomes: qHTS cell viability counter screen (AID 1963580); further: nearly all actives have a fitted effect of over 45% in size; further: potency means the concentration at half of the fitted maximal effect
In short: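 Viability is assessed in parallel with the p53 reporter read: HCT-116 p53RE-bla cells receive compounds plus rat microsomes and NADPH (0.5 mg/mL final apiece), incubate 16 h at 37 C, and then CellTiter-Glo luminescence is recorded.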

[8] = p53 small molecule agonists, cell-based qHTS assay: qHTS cell viability counter screen (AID 1963581); further: nearly all actives have a fitted effect of over 45% in size; further: potency means the concentration at half of the fitted maximal effect
In short: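 In the same plates used for the p53 bla reporter, HCT-116 cells given compounds for 16 h at 37 C received CellTiter-Glo; luminescence was recorded 30 min later at room temperature.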

[9] = p53 small molecule agonists, cell-based qHTS assay (AID 1963582; active means well fitted activation curve with a large enough effect in the signal ratio in the repeat runs, not every such curve was filed as active; the % refers to the signal ratio)
In short: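 Compounds are pin-transferred in DMSO onto p53RE-bla cells and incubated 16 h at 37 C. The B/G FRET beta-lactamase substrate is then applied for 2 h at RT and fluorescence recorded.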

[10] = biological target: 5-hydroxytryptamine receptor 2A (Homo sapiens) (UniProt P28223); experiment: 5-hydroxytryptamine receptor 2A (HTR2A) small molecule antagonists, cell-based qHTS assay (AID 1963586); further: nearly all actives have a fitted effect of over 45% in size
In short: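 Antagonist-mode intracellular calcium assay: DOI (4 nM) added after 5 min compound pre-incubation at room temperature to dye-loaded HTR2A-CHO cells. Fluorescence followed for 3 min, sampled every second.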

[11] = biological target: 5-hydroxytryptamine receptor 2A (Homo sapiens) (UniProt P28223); experiment: 5-hydroxytryptamine receptor 2A (HTR2A) small molecule agonists, cell-based qHTS assay (AID 1963587); further: nearly all actives have a fitted effect of over 30% in size; further: potency means the concentration at half of the fitted maximal effect
In short: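 CHO cells stably expressing human HTR2A, plated 18 h, loaded with calcium dye 1 h at 37 C. Agonist mode: compounds added and intracellular calcium fluorescence recorded kinetically for 2 min at 1 sec intervals.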

[12] = biological target: Muscarinic acetylcholine receptor M1 (Homo sapiens) (UniProt P11229); experiment: Cholinergic receptor muscarinic 1 (CHRM1) small molecule antagonists, cell-based qHTS assay (AID 1963588); further: nearly all actives have a fitted effect of over 40% in size; further: potency means the concentration at half of the fitted maximal effect
In short: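 CHRM1-CHO calcium-flux assay, antagonist mode. Cells were seeded 18 h, dye-loaded 1 h at 37 C and given compound for 5 min at RT, then acetylcholine was added at 50nM. FDSS fluorescence was read 3 min; 15 concentrations, three runs.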

[13] = biological target: Muscarinic acetylcholine receptor M1 (Homo sapiens) (UniProt P11229); experiment: Cholinergic receptor muscarinic 1 (CHRM1) small molecule agonists, cell-based qHTS assay (AID 1963589); further: nearly all actives have a fitted effect of over 35% in size; further: potency means the concentration at half of the fitted maximal effect
In short: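 Each compound was tested at 15 concentrations across three independent runs on dye-loaded CHO cells stably expressing human CHRM1, reading intracellular calcium fluorescence kinetically at 1 sec intervals.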

[14] = cAMP Responsive Elements (CRE) small molecule agonists, cell-based qHTS assay (AID 1963590)
In short: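 Cell line: CRE-bla HEK 293T; medium DMEM/10% dialyzed FBS/0.1 mM NEAA/1 mM pyruvate/25 mM HEPES; 3 h compound exposure; beta-lactamase FRET readout after 2 h substrate loading at RT.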

[15] = cAMP Responsive Elements (CRE) small molecule antagonists, cell-based qHTS assay (AID 1963591; active means well fitted inhibition curve with a large enough effect in the signal ratio in the repeat runs, not every such curve was filed as active; the % refers to the signal ratio)
In short: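 Inhibition of NKH477-driven (0.25 uM final) CRE-beta-lactamase signal in HEK293T cells, 3 h compound exposure at 37 °C, detected by FRET substrate fluorescence.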

[16] = biological target: Beta-2 adrenergic receptor (Homo sapiens) (UniProt P07550); experiment: Adrenergic beta2 receptor (ADRB2) small molecule antagonists, cell-based qHTS assay (AID 1963592); further: nearly all actives have a fitted effect of over 50% in size; further: potency means the concentration at half of the fitted maximal effect
In short: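 Cells (CHO, stable ADRB2 overexpression) incubated 18-20hr at 37C; compounds added from DMSO; agonist mix (1nM isoproterenol, 100uM IBMX, 25uM Ro-20-1724) added; 0.5hr RT; d2-cAMP and anti-cAMP-cryptate added; 1hr RT; 665/615 nm read.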

[17] = biological target: Beta-2 adrenergic receptor (Homo sapiens) (UniProt P07550); experiment: Adrenergic beta2 receptor (ADRB2) small molecule agonists, cell-based qHTS assay (AID 1963593);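 further: CHO cells stably overexpressing human ADRB2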
In short: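 CHO cells stably over-expressing ADRB2 were plated overnight at 37C, then dosed with compounds plus a stimulation mix containing 100uM IBMX and 25uM Ro-20-1724 for 0.5hr at room temperature. cAMP was measured by HTRF competition, 1hr.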

[18] = biological target: D(2) dopamine receptor (Homo sapiens) (UniProt P14416); experiment: Dopamine D2 receptor (DRD2) small molecule agonists, cell-based qHTS assay (AID 1963594); further: nearly all actives have a fitted effect of over 35% in size; further: potency means the concentration at half of the fitted maximal effect
In short: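 HEK293 cells stably expressing human DRD2, pre-treated with PDE inhibitor Ro20-1724 (0.1 mM final) and compound 10 min at room temperature, then stimulated with NKH477 (200nM […]) for 30 min. cAMP read by HTRF (665/620 nm).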

[19] = biological target: D(2) dopamine receptor (Homo sapiens) (UniProt P14416); experiment: Dopamine D2 receptor (DRD2) small molecule antagonists, cell-based qHTS assay (AID 1963595; active means well fitted inhibition curve with a large enough effect in the signal ratio in the repeat runs, with a control signal flat; the % refers to the signal ratio; further: potency means the concentration at half of the fitted maximal effect)
In short: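 HEK293 cells stably expressing DRD2, preincubated with 0.1 mM Ro20-1724 and compounds 10 min, were stimulated with 200 nM NKH477 plus 12 nM quinpirole for 30 min at room temperature; cAMP measured by HTRF (665/620 nm).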

Sequence of D(2) dopamine receptor (Homo sapiens) (P14416 whole entry, looked up): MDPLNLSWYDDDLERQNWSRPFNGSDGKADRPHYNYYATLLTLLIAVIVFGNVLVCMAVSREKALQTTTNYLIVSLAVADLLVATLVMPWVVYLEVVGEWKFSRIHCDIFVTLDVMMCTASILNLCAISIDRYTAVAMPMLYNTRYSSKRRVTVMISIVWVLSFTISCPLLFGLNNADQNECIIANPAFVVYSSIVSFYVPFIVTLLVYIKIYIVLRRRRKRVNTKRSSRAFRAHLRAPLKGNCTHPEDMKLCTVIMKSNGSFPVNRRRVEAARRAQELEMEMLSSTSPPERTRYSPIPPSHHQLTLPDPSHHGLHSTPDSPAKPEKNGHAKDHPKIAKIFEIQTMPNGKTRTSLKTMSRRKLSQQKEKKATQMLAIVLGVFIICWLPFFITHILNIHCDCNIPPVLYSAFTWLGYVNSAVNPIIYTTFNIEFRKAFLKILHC
Sequence of Gonadotropin-releasing hormone receptor (Homo sapiens) (P30968 whole entry, looked up): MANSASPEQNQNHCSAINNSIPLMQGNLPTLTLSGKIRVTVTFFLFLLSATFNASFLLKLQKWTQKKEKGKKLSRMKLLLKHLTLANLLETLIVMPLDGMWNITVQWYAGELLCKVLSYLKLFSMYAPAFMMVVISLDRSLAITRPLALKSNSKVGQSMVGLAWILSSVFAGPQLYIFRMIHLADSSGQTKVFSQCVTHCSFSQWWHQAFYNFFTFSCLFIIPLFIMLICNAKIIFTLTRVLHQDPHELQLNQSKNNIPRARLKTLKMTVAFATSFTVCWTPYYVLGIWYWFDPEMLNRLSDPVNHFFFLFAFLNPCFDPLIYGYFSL
Sequence of Beta-2 adrenergic receptor (Homo sapiens) (P07550 whole entry, looked up): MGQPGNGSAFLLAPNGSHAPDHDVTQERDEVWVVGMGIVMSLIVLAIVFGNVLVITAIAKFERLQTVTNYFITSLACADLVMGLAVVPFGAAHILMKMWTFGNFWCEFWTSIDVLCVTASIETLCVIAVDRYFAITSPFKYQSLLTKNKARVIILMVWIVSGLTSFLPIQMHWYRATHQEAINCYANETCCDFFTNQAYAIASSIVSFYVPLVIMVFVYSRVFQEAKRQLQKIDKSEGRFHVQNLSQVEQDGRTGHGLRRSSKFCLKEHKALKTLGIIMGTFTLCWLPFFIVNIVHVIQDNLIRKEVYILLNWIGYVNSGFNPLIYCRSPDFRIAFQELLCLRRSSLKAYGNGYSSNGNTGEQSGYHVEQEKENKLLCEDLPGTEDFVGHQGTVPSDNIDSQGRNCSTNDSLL
Sequence of Muscarinic acetylcholine receptor M1 (Homo sapiens) (P11229 whole entry, looked up): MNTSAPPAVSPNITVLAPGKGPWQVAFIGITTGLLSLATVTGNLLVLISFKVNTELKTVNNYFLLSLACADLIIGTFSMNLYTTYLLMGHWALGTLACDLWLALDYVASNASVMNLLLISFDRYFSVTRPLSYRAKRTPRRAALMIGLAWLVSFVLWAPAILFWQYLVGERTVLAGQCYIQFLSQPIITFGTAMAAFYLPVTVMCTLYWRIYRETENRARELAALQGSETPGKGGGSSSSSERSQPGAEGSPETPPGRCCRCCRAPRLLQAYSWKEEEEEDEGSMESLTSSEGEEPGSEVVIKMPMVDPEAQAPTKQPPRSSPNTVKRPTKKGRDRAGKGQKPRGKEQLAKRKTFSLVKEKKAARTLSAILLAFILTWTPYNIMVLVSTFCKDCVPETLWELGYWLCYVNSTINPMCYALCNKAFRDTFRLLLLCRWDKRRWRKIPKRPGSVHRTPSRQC
Sequence of KiSS-1 receptor (Homo sapiens) (Q969F8 whole entry, looked up): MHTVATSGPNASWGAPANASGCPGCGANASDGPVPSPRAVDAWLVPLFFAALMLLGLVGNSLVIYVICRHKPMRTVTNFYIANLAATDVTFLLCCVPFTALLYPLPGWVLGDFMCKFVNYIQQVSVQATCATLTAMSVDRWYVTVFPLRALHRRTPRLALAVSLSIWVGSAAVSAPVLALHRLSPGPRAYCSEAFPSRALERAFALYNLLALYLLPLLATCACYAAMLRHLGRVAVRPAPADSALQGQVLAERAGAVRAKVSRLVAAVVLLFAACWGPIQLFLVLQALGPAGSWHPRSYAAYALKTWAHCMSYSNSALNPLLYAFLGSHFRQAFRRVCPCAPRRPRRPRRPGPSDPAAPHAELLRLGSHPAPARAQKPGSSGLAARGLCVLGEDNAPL
Sequence of 5-hydroxytryptamine receptor 2A (Homo sapiens) (P28223 whole entry, looked up): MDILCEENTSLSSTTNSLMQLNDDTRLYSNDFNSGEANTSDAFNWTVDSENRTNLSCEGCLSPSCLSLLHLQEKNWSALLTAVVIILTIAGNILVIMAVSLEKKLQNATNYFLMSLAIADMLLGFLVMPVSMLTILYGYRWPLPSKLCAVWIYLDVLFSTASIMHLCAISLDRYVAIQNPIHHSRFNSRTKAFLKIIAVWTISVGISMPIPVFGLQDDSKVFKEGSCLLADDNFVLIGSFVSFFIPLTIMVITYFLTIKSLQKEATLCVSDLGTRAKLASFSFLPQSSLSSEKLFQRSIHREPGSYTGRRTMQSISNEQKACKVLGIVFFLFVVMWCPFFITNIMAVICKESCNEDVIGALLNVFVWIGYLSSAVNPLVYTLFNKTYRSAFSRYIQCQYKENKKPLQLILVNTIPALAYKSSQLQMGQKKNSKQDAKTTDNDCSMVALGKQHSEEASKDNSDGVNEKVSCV

Compound	Potency [1]	Potency [2]	Potency [3]	Potency [4]	Potency [5]	Potency [6]	Potency [7]	Potency [8]	Potency [9]	Potency [10]	Potency [11]	Potency [12]	Potency [13]	Potency [14]	Potency [15]	Potency [16]	Potency [17]	Potency [18]	Potency [19]
NCCS(=O)(=O)O	inactive	inactive	inactive	inactive	inactive	inactive	inactive	inactive	inactive	inactive	inactive	inactive	inactive	inactive	inactive	inactive	inactive	inactive	inactive
CC(C)CC(C)CC(O)CC(C)C (stereo unspecified)	inactive	inactive	inactive	inactive	inactive	inactive	inactive	inactive	inactive	inactive	inactive	inactive	inactive	inactive	inactive	inactive	inactive	1.8 nM (active) and inactive	inactive
CC(C)CCCCCCCOC(=O)CCCCC(=O)OCCCCCCCC(C)C	inactive	inactive	inactive	inactive	inactive	inactive	inactive	inactive	inactive	inactive	inactive	inactive	inactive	inactive	inactive	inactive	–	inactive	inactive
C=C(C)C(=O)OCCC[Si](OC)(OC)OC	–	inactive	inactive	inactive	inactive	inactive	inactive	inactive	–	inactive	inactive	inactive	inactive	inactive	inactive	inactive	–	inactive	inactive
COc1ccc([N+](=O)[O-])cc1N	–	inactive	inactive	inactive	inactive	inactive	–	inactive	inactive	inactive	inactive	inactive	inactive	inactive	inactive	inactive	inactive	inactive	inactive
Cc1ccc(O)cc1	inactive	inactive	inactive	inactive	inactive	inactive	inactive	inactive	inactive	inactive	inactive	inactive	inactive	–	inactive	inactive	inactive	inactive	inactive
C[N+](C)(C)CCCCCC[N+](C)(C)C	inactive	inactive	inactive	inactive	inactive	inactive	inactive	–	inactive	inactive	inactive	inactive	inactive	inactive	inactive	inactive	inactive	inactive	inactive
CCCCOC(=O)CC(CC(=O)OCCCC)(OC(C)=O)C(=O)OCCCC	inactive	inactive	inactive	inactive	–	inactive	inactive	inactive	inactive	inactive	inactive	inactive	inactive	inactive	inactive	inactive	–	inactive	inactive
C1CNCCN1	inactive	inactive	inactive	inactive	inactive	inactive	inactive	inactive	inactive	inactive	inactive	4.86 µM (active) and inactive	inactive	inactive	inactive	inactive	inactive	inactive	inactive
COc1ccc(CN(CCN(C)C)c2ccccn2)cc1	inactive	inactive	inactive	–	–	inactive	inactive	inactive	–	–	–	–	–	inactive	inactive	inactive	inactive	inactive	inactive
CCCCCCCC(=O)OCC(O)CO (stereo unspecified)	inactive	–	inactive	inactive	inactive	inactive	inactive	inactive	–	inactive	inactive	inactive	inactive	–	inactive	inactive	inactive	inactive	inactive
CCCCCC(N)=O	inactive	inactive	inactive	inactive	–	inactive	inactive	inactive	inactive	–	inactive	–	inactive	inactive	inactive	inactive	–	inactive	–
C1CCCNCC1	inactive	inactive	inactive	–	–	inactive	–	inactive	–	inactive	inactive	inactive	inactive	inactive	inactive	inactive	–	inactive	inactive
c1ccc2c(c1)[nH]c1ccccc12	inactive	inactive	inactive	inactive	inactive	inactive	inactive	inactive	inactive	inactive	inactive	inactive	inactive	inactive	inactive	inactive	–	inactive	inactive
Cc1ccc(S(=O)(=O)O)cc1C	inactive	inactive	inactive	inactive	inactive	inactive	inactive	inactive	inactive	inactive	inactive	inactive	inactive	inactive	inactive	–	inactive	inactive	inactive
CCOc1ccc(NC(=O)CC(C)O)cc1 (stereo unspecified)	inactive	inactive	inactive	inactive	inactive	inactive	inactive	inactive	inactive	inactive	–	inactive	inactive	inactive	inactive	inactive	inactive	inactive	inactive
ClC/C=C/CCl	inactive	inactive	inactive	inactive	inactive	inactive	–	inactive	inactive	inactive	inactive	inactive	inactive	inactive	inactive	inactive	inactive	inactive	inactive
CCN=c1cc2oc3cc(NCC)c(C)cc3c(-c3ccccc3C(=O)OCC)c-2cc1C	12.3 µM (active) and 7.76 µM (active)	17.3 µM (active) and 21.9 µM (active)	–	inactive	inactive	40.6 µM (active) and 40.8 µM (active)	20.4 µM (active) and 40.8 µM (active)	45.6 µM (active)	–	inactive	5.47 µM (active) and 19.5 µM (active)	inactive	19.4 µM (active) and 19.5 µM (active)	–	–	–	–	–	34.4 µM (active)
Oc1ccc(O)cc1	inactive	inactive	inactive	inactive	inactive	inactive	inactive	inactive	inactive	inactive	inactive	inactive	inactive	–	inactive	inactive	inactive	inactive	inactive
O=C1OC2(c3ccccc31)c1cc(I)c(O)c(I)c1Oc1c2cc(I)c(O)c1I	22.1 µM (active) [middle of 4 runs]	31.3 µM (active) and 26.8 µM (active)	39 µM (active) and 22.1 µM (active) and 19 µM (active)	inactive	–	inactive	inactive	inactive	–	inactive	–	inactive	33.4 µM (active) [middle of 4 runs]	inactive	inactive	33.5 µM (active)	–	39 µM (active) and 31 µM (active)	–
CC1(C)S[C@@H]2[C@H](NC(=O)[C@H](N)c3ccccc3)C(=O)N2[C@H]1C(=O)O	inactive	inactive	inactive	inactive	–	–	inactive	inactive	inactive	–	–	–	–	inactive	inactive	inactive	inactive	inactive	inactive
CC(C)=CCC/C(C)=C/CO	inactive	inactive	inactive	inactive	inactive	inactive	inactive	inactive	inactive	–	–	–	–	inactive	inactive	inactive	inactive	inactive	inactive
